# Data from PMC11006913.
# Positions count from the first letter of the chain named.
# Key:
# Test in all cases: PBM; 200 nM protein, PBS
# Details in all cases: dsDNA, one strand shown
# HOXC10 = HOXC10 (Homo sapiens, UniProt Q9NYD6 254-340)
# HOXA7 [1] = biological target: HOXA7 (Homo sapiens, UniProt P31268 116-202)
# HOXA7 [2] = biological target: HOXA7 (Homo sapiens, UniProt P31268 116-202, W177C)
# NKX2-4 = biological target: T1, NKX2-4 (Homo sapiens, UniProt Q9H2Z4 175-261, T231S)
# T1 sequence: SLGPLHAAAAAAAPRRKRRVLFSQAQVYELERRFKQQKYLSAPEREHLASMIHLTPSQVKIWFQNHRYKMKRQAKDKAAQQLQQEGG
# NKX2-6 [3] = biological target: T2, NKX2-6 (Homo sapiens, UniProt A6NCS4 118-204, R150C)
# T2 sequence: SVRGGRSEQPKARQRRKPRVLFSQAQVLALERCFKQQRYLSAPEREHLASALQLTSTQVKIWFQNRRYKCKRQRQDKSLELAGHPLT
# NKX2-6 [4] = biological target: T3, NKX2-6 (Homo sapiens, UniProt A6NCS4 118-204, F151L)
# T3 sequence: T2 sequence with C33R, F34L
# NKX3-2 [5] = biological target: NKX3-2 (Homo sapiens, UniProt P78367 192-278, P234S)
# Chain of NKX3-2 (Homo sapiens, UniProt P78367 192-278, P234S) (P78367 192-278 P234S): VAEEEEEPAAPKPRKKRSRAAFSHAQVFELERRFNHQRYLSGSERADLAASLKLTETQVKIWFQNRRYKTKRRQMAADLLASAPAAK
# NKX3-2 [6] = biological target: NKX3-2 (Homo sapiens, UniProt P78367 192-278)
# Chain of NKX3-2 (Homo sapiens, UniProt P78367 192-278) (P78367 192-278): as the sequence (P78367 192-278 P234S) above, with S43P counted along it
# Chain of HOXA7 (Homo sapiens, UniProt P31268 116-202, W177C) (P31268 116-202 W177C): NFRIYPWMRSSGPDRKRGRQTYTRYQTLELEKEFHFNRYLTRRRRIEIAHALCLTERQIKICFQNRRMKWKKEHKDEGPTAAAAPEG
# Chain of HOXA7 (Homo sapiens, UniProt P31268 116-202) (P31268 116-202): as the sequence (P31268 116-202 W177C) above, with C62W counted along it
# Chain of HOXC10 (Q9NYD6 254-340): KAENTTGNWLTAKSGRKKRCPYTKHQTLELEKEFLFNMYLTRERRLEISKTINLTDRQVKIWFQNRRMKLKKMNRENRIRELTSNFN
sequence,measurement,setting,value
ATTCGTAA,binding signal,HOXC10,"10.8 upbm affinity estimate (log intensity, higher = more binding, comparable within an allelic series)"
CTGGATGC,binding signal,HOXA7 [1],"8.4 upbm affinity estimate (log intensity, higher = more binding, comparable within an allelic series)"
same,binding signal,HOXA7 [2],"8.44 upbm affinity estimate (log intensity, higher = more binding, comparable within an allelic series)"
TCATTTCA,binding signal,HOXA7 [1],"9.51 upbm affinity estimate (log intensity, higher = more binding, comparable within an allelic series)"
same,binding signal,HOXA7 [2],"8.76 upbm affinity estimate (log intensity, higher = more binding, comparable within an allelic series)"
CTTTTTTA,binding signal,HOXC10,"11.2 upbm affinity estimate (log intensity, higher = more binding, comparable within an allelic series)"
AGCCGCTG,binding signal,HOXA7 [1],"8.52 upbm affinity estimate (log intensity, higher = more binding, comparable within an allelic series)"
same,binding signal,HOXA7 [2],"8.43 upbm affinity estimate (log intensity, higher = more binding, comparable within an allelic series)"
GACAGTAA,binding signal,HOXC10,"11 upbm affinity estimate (log intensity, higher = more binding, comparable within an allelic series)"
CGTGATAA,binding signal,HOXC10,"10.9 upbm affinity estimate (log intensity, higher = more binding, comparable within an allelic series)"
CCCCGTTA,binding signal,HOXA7 [1],"9.61 upbm affinity estimate (log intensity, higher = more binding, comparable within an allelic series)"
same,binding signal,HOXA7 [2],"8.75 upbm affinity estimate (log intensity, higher = more binding, comparable within an allelic series)"
GTACTTTA,binding signal,NKX2-4,"12.8 upbm affinity estimate (log intensity, higher = more binding, comparable within an allelic series)"
CCGTAATA,binding signal,HOXA7 [1],"10.2 upbm affinity estimate (log intensity, higher = more binding, comparable within an allelic series)"
same,binding signal,HOXA7 [2],"8.79 upbm affinity estimate (log intensity, higher = more binding, comparable within an allelic series)"
AACAATCA,binding signal,HOXC10,"10.9 upbm affinity estimate (log intensity, higher = more binding, comparable within an allelic series)"
AGATGTTA,binding signal,HOXC10,"10.8 upbm affinity estimate (log intensity, higher = more binding, comparable within an allelic series)"
ATCATCTA,binding signal,HOXA7 [1],"9.36 upbm affinity estimate (log intensity, higher = more binding, comparable within an allelic series)"
same,binding signal,HOXA7 [2],"8.74 upbm affinity estimate (log intensity, higher = more binding, comparable within an allelic series)"
CTCTGAGC,binding signal,HOXA7 [1],"8.36 upbm affinity estimate (log intensity, higher = more binding, comparable within an allelic series)"
same,binding signal,HOXA7 [2],"8.46 upbm affinity estimate (log intensity, higher = more binding, comparable within an allelic series)"
AGCATGCT,binding signal,HOXA7 [1],"8.54 upbm affinity estimate (log intensity, higher = more binding, comparable within an allelic series)"
same,binding signal,HOXA7 [2],"8.54 upbm affinity estimate (log intensity, higher = more binding, comparable within an allelic series)"
AGAATGAT,binding signal,HOXA7 [1],"9.52 upbm affinity estimate (log intensity, higher = more binding, comparable within an allelic series)"
same,binding signal,HOXA7 [2],"8.8 upbm affinity estimate (log intensity, higher = more binding, comparable within an allelic series)"
AGTAGTTA,binding signal,HOXA7 [1],"10 upbm affinity estimate (log intensity, higher = more binding, comparable within an allelic series)"
same,binding signal,HOXA7 [2],"8.75 upbm affinity estimate (log intensity, higher = more binding, comparable within an allelic series)"
CAAAGCGG,binding signal,HOXA7 [1],"8.47 upbm affinity estimate (log intensity, higher = more binding, comparable within an allelic series)"
same,binding signal,HOXA7 [2],"8.45 upbm affinity estimate (log intensity, higher = more binding, comparable within an allelic series)"
CTATTATA,binding signal,HOXA7 [1],"10.7 upbm affinity estimate (log intensity, higher = more binding, comparable within an allelic series)"
same,binding signal,HOXA7 [2],"8.92 upbm affinity estimate (log intensity, higher = more binding, comparable within an allelic series)"
CGACTAGC,binding signal,HOXA7 [1],"8.47 upbm affinity estimate (log intensity, higher = more binding, comparable within an allelic series)"
same,binding signal,HOXA7 [2],"8.47 upbm affinity estimate (log intensity, higher = more binding, comparable within an allelic series)"
CCATTATA,binding signal,HOXA7 [1],"11.2 upbm affinity estimate (log intensity, higher = more binding, comparable within an allelic series)"
same,binding signal,HOXA7 [2],"8.97 upbm affinity estimate (log intensity, higher = more binding, comparable within an allelic series)"
GGGTACCC,binding signal,HOXA7 [1],"8.53 upbm affinity estimate (log intensity, higher = more binding, comparable within an allelic series)"
same,binding signal,HOXA7 [2],"8.44 upbm affinity estimate (log intensity, higher = more binding, comparable within an allelic series)"
AGACGGCG,binding signal,HOXA7 [1],"8.6 upbm affinity estimate (log intensity, higher = more binding, comparable within an allelic series)"
same,binding signal,HOXA7 [2],"8.4 upbm affinity estimate (log intensity, higher = more binding, comparable within an allelic series)"
AATACTAG,binding signal,HOXC10,"10.7 upbm affinity estimate (log intensity, higher = more binding, comparable within an allelic series)"
CACCGCTA,binding signal,HOXA7 [1],"8.52 upbm affinity estimate (log intensity, higher = more binding, comparable within an allelic series)"
same,binding signal,HOXA7 [2],"8.43 upbm affinity estimate (log intensity, higher = more binding, comparable within an allelic series)"
TATGCGCA,binding signal,HOXC10,"10.8 upbm affinity estimate (log intensity, higher = more binding, comparable within an allelic series)"
AGAGCAAG,binding signal,HOXA7 [1],"8.36 upbm affinity estimate (log intensity, higher = more binding, comparable within an allelic series)"
same,binding signal,HOXA7 [2],"8.46 upbm affinity estimate (log intensity, higher = more binding, comparable within an allelic series)"
GCACTTTA,binding signal,NKX2-4,"12.8 upbm affinity estimate (log intensity, higher = more binding, comparable within an allelic series)"
same,binding signal,NKX2-6 [3],"11.7 upbm affinity estimate (log intensity, higher = more binding, comparable within an allelic series)"
same,binding signal,NKX2-6 [4],"10.7 upbm affinity estimate (log intensity, higher = more binding, comparable within an allelic series)"
same,binding signal,NKX3-2 [5],"12.5 upbm affinity estimate (log intensity, higher = more binding, comparable within an allelic series)"
same,binding signal,NKX3-2 [6],"12.6 upbm affinity estimate (log intensity, higher = more binding, comparable within an allelic series)"
AGATAAAC,binding signal,HOXA7 [1],"9.31 upbm affinity estimate (log intensity, higher = more binding, comparable within an allelic series)"
same,binding signal,HOXA7 [2],"8.79 upbm affinity estimate (log intensity, higher = more binding, comparable within an allelic series)"
